# Legend:
# Assay in all cases: DAPPL (digital affinity profiling via proximity ligation, sequencing); 10 mM Tris-HCl pH 7.5, 50 mM NaCl, 1 mM DTT, 4% glycerol, room temperature, 30 min; GST-TFs on glutathione beads, 16-mer random dsDNA library, 0.1% formaldehyde crosslink after washing; high values mean tight binding
# [1] = biological target: T1, FEV (Homo sapiens, UniProt Q99581 1-238); conditions: protein: recombinant; tags: N-terminal GST; dsDNA, one strand shown
# T1 sequence: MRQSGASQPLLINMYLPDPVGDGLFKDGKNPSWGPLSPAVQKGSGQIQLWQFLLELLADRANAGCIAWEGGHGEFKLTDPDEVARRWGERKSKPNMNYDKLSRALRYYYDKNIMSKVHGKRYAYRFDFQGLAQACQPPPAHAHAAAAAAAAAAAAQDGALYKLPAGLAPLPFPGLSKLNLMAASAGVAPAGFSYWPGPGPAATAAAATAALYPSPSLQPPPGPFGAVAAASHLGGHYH
# Outline: (§1)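 Yeast served to express human transcription factors as GST fusions, which were then captured on glutathione beads and labelled with DNA barcodes. Pooled with a tag-only sample, they were incubated with 200 nmole of a 16-mer random double-stranded DNA library for 30 min at room temperature in Tris/NaCl/DTT/glycerol buffer, washed, crosslinked with 0.1% formaldehyde, ligated by proximity, amplified by PCR and sequenced. Dividing each hexamer's read frequency for a factor by its frequency for the tag-only sample gives the binding signal.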
# [2] = biological target: ETV5 (Homo sapiens, UniProt P41161 1-510); conditions: protein: recombinant; tags: N-terminal GST; dsDNA, one strand shown
# Outline: as §1
# [3] = biological target: HSF1 (Homo sapiens, UniProt Q00613 1-529); conditions: protein: recombinant; tags: N-terminal GST; chain copies: 3; dsDNA, one strand shown
# Outline: as §1
# [4] = biological target: T2, SPIC (Homo sapiens, UniProt Q8N5J4 1-248); conditions: protein: recombinant; tags: N-terminal GST; dsDNA, one strand shown
# T2 sequence: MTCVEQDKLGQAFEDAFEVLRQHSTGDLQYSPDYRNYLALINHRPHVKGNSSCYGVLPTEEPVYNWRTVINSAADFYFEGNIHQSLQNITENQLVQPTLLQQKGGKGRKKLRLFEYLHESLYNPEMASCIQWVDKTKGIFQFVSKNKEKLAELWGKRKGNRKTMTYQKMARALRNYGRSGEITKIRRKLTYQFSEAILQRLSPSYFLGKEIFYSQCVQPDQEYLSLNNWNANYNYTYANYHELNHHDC
# Outline: as §1
# [5] = biological target: ELF4 (Homo sapiens, UniProt Q99607 1-663); conditions: protein: recombinant; tags: N-terminal GST; dsDNA, one strand shown
# Outline: as §1
# [6] = biological target: T3, ELK4 (Homo sapiens, UniProt P28324-2 1-405); conditions: protein: recombinant; tags: N-terminal GST; dsDNA, one strand shown
# T3 sequence: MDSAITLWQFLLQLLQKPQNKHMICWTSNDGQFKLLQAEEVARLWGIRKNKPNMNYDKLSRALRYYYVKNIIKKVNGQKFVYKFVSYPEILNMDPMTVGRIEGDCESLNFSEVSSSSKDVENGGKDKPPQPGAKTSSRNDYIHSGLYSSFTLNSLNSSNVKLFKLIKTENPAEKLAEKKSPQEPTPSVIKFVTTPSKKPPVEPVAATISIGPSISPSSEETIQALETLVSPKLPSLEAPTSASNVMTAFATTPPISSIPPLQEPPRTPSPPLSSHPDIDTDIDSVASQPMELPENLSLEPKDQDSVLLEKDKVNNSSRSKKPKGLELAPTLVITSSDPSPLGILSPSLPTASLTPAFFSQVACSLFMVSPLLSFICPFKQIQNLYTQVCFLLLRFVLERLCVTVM
# Outline: as §1
# [7] = biological target: T4, ETV2 (Homo sapiens, UniProt O00321 1-342); conditions: protein: recombinant; tags: N-terminal GST; dsDNA, one strand shown
# T4 sequence: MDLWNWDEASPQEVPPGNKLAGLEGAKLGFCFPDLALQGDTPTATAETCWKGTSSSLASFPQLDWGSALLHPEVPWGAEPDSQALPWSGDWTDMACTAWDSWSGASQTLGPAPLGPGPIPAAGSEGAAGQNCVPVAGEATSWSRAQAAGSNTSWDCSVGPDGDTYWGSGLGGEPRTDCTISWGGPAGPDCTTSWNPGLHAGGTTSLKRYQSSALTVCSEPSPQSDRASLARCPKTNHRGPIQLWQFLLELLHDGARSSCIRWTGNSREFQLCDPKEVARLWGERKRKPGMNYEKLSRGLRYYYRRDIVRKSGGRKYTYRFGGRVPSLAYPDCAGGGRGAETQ
# Outline: as §1
# [8] = biological target: T5, ELF3 (Homo sapiens, UniProt P78545 1-371); conditions: protein: recombinant; tags: N-terminal GST; dsDNA, one strand shown
# T5 sequence: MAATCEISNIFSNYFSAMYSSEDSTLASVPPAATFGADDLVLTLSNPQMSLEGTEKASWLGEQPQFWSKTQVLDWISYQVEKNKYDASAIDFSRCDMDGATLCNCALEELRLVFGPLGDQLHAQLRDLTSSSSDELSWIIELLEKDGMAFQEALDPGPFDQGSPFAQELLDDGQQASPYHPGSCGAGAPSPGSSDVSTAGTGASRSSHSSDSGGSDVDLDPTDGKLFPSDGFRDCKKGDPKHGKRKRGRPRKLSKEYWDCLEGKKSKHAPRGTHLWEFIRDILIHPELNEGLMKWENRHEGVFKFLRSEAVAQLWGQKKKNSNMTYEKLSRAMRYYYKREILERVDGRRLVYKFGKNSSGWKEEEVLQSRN
# Outline: as §1
# [9] = biological target: CRX (Homo sapiens, UniProt O43186 1-299); conditions: protein: recombinant; tags: N-terminal GST; dsDNA, one strand shown
# Outline: as §1
# [10] = biological target: ETV1 (Homo sapiens, UniProt P50549 1-477); conditions: protein: recombinant; tags: N-terminal GST; dsDNA, one strand shown
# Outline: as §1
# [11] = biological target: T6, ERF (Homo sapiens, UniProt P50548 1-548); conditions: protein: recombinant; tags: N-terminal GST; dsDNA, one strand shown
# T6 sequence: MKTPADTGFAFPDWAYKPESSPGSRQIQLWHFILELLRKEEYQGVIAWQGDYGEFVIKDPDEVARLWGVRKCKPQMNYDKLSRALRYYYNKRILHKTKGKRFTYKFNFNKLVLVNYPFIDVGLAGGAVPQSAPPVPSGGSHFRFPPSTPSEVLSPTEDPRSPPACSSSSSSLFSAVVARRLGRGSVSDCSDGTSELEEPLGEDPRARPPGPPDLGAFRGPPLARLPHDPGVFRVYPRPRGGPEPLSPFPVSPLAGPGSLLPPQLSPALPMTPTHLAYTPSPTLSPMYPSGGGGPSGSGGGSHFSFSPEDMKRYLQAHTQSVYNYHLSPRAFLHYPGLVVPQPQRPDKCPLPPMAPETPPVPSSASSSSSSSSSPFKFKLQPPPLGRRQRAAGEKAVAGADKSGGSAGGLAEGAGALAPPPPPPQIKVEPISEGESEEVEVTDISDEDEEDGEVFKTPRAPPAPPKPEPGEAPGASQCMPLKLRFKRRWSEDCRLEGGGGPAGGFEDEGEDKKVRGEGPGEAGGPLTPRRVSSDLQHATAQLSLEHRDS
# Outline: as §1
# [12] = biological target: T7, ETV3L (Homo sapiens, UniProt Q6ZN32 1-361); conditions: protein: recombinant; tags: N-terminal GST; dsDNA, one strand shown
# T7 sequence: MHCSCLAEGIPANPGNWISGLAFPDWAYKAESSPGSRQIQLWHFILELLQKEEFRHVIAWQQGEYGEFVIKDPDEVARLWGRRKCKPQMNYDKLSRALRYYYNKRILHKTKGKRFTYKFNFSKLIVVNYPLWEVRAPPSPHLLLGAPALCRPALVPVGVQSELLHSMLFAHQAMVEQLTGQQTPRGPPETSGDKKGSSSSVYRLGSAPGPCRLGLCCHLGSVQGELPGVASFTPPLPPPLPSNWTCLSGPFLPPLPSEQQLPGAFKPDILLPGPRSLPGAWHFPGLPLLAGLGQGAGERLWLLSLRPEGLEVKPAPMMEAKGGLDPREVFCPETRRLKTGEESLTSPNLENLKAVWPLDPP
# Outline: as §1
# [13] = biological target: T8, ETS2 (Homo sapiens, UniProt P15036 1-469); conditions: protein: recombinant; tags: N-terminal GST; dsDNA, one strand shown
# T8 sequence: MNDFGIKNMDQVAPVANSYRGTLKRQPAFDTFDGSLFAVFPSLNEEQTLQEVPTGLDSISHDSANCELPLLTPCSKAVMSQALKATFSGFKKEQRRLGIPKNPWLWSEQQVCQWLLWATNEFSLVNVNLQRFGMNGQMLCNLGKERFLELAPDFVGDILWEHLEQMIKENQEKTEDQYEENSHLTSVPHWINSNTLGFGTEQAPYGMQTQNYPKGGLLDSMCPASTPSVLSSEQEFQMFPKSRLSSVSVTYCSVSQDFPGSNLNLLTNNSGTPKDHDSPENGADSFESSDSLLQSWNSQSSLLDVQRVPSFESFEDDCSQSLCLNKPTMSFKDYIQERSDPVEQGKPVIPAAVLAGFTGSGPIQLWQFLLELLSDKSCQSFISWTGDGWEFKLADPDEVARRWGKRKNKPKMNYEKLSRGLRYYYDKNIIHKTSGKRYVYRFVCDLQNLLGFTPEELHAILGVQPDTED
# Outline: as §1
# [14] = biological target: T9, SPDEF (Homo sapiens, UniProt O95238 1-335); conditions: protein: recombinant; tags: N-terminal GST; dsDNA, one strand shown
# T9 sequence: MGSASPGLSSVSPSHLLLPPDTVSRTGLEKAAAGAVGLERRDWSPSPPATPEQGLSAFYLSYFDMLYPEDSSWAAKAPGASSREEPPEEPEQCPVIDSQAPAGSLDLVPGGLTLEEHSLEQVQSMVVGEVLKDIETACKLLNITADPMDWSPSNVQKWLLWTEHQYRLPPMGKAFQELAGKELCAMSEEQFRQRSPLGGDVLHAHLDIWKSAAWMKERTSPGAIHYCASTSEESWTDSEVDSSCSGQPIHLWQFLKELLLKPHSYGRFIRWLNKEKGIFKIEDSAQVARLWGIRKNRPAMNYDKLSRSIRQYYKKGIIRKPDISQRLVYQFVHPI
# Outline: as §1
# [15] = biological target: T10, ETV7 (Homo sapiens, UniProt Q9Y603 1-341); conditions: protein: recombinant; tags: N-terminal GST; dsDNA, one strand shown
# T10 sequence: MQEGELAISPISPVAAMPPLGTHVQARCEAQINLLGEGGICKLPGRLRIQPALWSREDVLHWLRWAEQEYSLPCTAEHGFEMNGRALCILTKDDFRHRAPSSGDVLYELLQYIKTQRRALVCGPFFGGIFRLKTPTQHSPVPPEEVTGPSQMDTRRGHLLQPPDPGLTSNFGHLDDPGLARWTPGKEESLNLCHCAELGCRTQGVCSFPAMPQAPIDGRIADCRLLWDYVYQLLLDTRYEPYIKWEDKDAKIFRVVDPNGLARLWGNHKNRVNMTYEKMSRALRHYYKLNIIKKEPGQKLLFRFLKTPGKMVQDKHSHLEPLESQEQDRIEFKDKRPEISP
# Outline: as §1
# [16] = biological target: T11, ELF5 (Homo sapiens, UniProt Q9UKW6-2 1-255); conditions: protein: recombinant; tags: N-terminal GST; dsDNA, one strand shown
# T11 sequence: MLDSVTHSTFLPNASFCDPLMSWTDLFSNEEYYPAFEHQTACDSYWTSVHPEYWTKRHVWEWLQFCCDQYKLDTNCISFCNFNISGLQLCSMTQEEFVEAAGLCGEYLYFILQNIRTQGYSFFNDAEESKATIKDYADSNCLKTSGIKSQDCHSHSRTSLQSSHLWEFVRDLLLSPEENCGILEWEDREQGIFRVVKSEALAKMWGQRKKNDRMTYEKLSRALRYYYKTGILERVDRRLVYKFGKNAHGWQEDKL
# Outline: as §1
# [17] = biological target: T12, ETV3 (Homo sapiens, UniProt P41162-2 1-143); conditions: protein: recombinant; tags: N-terminal GST; dsDNA, one strand shown
# T12 sequence: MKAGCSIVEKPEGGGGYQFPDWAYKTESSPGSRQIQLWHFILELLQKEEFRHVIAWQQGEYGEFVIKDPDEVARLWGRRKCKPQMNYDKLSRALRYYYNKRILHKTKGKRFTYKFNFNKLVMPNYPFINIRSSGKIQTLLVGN
# Outline: as §1
# [18] = biological target: ETV6 (Homo sapiens, UniProt P41212 1-452); conditions: protein: recombinant; tags: N-terminal GST; dsDNA, one strand shown
# Outline: as §1
# ETV5, sequence (P41161 whole entry): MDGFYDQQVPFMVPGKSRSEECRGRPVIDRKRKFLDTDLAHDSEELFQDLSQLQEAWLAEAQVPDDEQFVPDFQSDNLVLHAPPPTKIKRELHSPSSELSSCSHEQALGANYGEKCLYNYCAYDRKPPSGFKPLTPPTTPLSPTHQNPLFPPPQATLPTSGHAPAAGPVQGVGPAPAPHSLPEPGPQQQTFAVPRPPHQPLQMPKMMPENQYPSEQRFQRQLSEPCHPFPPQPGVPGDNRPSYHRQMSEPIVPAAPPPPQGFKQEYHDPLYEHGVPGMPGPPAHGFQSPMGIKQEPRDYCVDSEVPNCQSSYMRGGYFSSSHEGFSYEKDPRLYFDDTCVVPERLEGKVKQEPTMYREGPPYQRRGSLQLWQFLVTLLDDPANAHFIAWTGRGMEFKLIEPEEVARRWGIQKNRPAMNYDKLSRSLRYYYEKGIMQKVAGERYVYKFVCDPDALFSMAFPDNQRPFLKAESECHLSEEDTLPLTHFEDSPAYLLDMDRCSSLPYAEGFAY
# ETV1, sequence (P50549 whole entry): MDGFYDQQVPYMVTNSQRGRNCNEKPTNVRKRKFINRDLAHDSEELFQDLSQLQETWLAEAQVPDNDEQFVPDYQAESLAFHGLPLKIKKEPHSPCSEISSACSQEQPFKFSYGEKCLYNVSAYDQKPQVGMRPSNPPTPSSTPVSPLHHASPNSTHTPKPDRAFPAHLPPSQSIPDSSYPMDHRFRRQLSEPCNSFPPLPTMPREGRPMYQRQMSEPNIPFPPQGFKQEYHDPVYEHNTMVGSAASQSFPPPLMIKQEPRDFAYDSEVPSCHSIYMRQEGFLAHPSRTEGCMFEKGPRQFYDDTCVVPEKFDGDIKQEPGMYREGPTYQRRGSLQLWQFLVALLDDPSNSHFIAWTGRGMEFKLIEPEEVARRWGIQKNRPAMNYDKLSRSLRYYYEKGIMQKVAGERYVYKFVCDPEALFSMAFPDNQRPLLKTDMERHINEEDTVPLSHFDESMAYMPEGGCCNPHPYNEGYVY
# CRX, sequence (O43186 whole entry): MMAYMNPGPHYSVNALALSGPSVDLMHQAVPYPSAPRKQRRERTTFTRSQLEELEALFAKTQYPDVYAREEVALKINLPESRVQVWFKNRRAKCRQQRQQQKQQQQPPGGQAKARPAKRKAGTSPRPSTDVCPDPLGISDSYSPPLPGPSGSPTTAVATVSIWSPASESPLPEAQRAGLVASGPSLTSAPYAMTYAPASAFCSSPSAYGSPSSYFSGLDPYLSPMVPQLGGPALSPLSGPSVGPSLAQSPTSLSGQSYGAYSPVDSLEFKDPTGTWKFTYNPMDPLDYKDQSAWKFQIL
# HSF1, sequence (Q00613 whole entry): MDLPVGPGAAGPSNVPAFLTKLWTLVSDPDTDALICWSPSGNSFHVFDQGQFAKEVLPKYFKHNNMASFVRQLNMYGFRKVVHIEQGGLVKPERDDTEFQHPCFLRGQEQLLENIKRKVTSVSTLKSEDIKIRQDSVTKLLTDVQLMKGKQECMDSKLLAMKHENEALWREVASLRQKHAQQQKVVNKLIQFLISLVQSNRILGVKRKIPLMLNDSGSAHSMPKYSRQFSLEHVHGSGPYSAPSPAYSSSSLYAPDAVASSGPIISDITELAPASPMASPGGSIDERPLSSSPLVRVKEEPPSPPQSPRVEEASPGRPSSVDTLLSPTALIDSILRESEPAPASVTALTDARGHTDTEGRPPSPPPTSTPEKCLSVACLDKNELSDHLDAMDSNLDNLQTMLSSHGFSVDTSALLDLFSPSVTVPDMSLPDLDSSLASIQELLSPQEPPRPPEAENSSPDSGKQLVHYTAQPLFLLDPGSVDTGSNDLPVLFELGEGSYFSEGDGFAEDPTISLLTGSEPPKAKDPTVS
# ETV6, sequence (P41212 whole entry): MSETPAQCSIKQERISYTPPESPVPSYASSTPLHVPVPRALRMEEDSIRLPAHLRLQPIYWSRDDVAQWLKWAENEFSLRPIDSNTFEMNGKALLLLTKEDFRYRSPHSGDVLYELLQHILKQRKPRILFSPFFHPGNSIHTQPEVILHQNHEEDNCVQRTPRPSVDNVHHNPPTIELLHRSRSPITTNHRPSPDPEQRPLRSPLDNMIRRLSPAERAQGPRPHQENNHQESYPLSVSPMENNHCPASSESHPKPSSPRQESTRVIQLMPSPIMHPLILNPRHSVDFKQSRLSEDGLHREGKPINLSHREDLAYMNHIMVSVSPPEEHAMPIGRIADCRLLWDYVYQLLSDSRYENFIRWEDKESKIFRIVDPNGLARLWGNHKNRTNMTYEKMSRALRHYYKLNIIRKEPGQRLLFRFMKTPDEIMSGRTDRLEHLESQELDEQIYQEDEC
# ELF4, sequence (Q99607 whole entry): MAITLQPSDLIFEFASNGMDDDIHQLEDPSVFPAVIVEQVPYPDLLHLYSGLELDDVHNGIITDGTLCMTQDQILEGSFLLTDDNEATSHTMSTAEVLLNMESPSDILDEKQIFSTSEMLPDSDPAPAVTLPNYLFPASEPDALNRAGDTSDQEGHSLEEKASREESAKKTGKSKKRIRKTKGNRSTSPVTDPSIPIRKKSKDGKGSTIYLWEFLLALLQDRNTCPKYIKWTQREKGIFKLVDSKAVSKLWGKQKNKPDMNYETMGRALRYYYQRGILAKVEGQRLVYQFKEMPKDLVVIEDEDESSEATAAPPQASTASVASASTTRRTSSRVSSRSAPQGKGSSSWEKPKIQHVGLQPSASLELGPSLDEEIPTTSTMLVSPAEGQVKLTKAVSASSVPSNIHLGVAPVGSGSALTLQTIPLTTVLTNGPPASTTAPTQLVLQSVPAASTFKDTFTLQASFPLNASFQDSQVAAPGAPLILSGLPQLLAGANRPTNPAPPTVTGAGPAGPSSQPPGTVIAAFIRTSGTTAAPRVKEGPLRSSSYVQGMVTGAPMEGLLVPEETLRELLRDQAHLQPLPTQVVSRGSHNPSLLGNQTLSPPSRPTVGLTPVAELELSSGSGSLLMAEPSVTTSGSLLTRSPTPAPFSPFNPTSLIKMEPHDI
sequence,measurement,setting,value
AAACCT,binding signal,[1],"1.08 fold enrichment (6-mer frequency, TF over GST control)"
same,binding signal,[2],"1.13 fold enrichment (6-mer frequency, TF over GST control)"
same,binding signal,[3],"1.15 fold enrichment (6-mer frequency, TF over GST control)"
same,binding signal,[4],"1.09 fold enrichment (6-mer frequency, TF over GST control)"
same,binding signal,[5],"1.16 fold enrichment (6-mer frequency, TF over GST control)"
same,binding signal,[6],"1.2 fold enrichment (6-mer frequency, TF over GST control)"
same,binding signal,[7],"1.19 fold enrichment (6-mer frequency, TF over GST control)"
same,binding signal,[8],"1.19 fold enrichment (6-mer frequency, TF over GST control)"
same,binding signal,[9],"1.24 fold enrichment (6-mer frequency, TF over GST control)"
same,binding signal,[10],"1.15 fold enrichment (6-mer frequency, TF over GST control)"
same,binding signal,[11],"1.18 fold enrichment (6-mer frequency, TF over GST control)"
same,binding signal,[12],"1.07 fold enrichment (6-mer frequency, TF over GST control)"
same,binding signal,[13],"1.13 fold enrichment (6-mer frequency, TF over GST control)"
same,binding signal,[14],"1.05 fold enrichment (6-mer frequency, TF over GST control)"
same,binding signal,[15],"1.16 fold enrichment (6-mer frequency, TF over GST control)"
same,binding signal,[16],"1.13 fold enrichment (6-mer frequency, TF over GST control)"
same,binding signal,[17],"1.1 fold enrichment (6-mer frequency, TF over GST control)"
same,binding signal,[18],"1.16 fold enrichment (6-mer frequency, TF over GST control)"
